Test results from PubChem BioAssay AID488969 (Vanderbilt High Throughput Screening Facility, 2010).
The full ranking holds about 110,000 compounds; the median of “z-score” is about -0.1, and the highest 2% start at about 2. Many of the other results were omitted from the sample, so the highest values are more common in it than they were. Calls of active or inactive are those of the source.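 The calls were made as follows: active = z-score in the third read window above 3 or below -3; inactive = the rest.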

Each compound was assayed against Metabotropic glutamate receptor 8 (Rattus norvegicus) (UniProt P70579) (assay: rat mGluR8 modulators via GIRK flux, primary screen, cell-based, thallium flux, HTS (AID 488969)). Details: HEK293 rat mGluR8, GIRK (G protein-gated inwardly rectifying potassium channel) thallium flux, FluoZin2; at 10 µM; stronger effect = higher value; submaximal glutamate (EC20) added with thallium.
Chain of Metabotropic glutamate receptor 8 (Rattus norvegicus) (P70579 whole entry, looked up): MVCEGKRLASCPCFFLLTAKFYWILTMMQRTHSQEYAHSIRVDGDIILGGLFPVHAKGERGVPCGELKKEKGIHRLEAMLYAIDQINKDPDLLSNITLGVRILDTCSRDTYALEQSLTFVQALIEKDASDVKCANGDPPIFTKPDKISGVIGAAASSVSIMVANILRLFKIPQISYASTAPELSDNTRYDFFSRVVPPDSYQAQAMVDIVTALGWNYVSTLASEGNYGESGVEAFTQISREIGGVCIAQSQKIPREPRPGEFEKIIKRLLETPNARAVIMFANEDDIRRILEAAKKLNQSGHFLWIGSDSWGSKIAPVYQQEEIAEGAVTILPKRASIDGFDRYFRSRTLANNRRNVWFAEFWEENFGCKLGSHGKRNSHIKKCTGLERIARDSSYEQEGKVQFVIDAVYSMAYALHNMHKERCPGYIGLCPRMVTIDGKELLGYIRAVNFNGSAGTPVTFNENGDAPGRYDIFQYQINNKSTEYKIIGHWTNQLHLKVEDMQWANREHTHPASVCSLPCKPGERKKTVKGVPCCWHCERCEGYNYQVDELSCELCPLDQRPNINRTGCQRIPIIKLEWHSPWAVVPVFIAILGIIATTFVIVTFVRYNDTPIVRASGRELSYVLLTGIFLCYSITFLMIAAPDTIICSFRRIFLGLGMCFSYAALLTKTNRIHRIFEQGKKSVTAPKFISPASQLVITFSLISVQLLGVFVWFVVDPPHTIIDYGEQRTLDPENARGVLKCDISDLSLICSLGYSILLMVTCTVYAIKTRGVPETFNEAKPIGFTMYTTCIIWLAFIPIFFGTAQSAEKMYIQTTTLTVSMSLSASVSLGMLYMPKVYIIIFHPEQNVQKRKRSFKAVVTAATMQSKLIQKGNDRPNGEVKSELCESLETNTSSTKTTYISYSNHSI

| Structure (SMILES) | z-score |
| --- | --- |
| Cc1ccccc1-c1nc(CN2CCC(C(=O)NCCCN3CCCC3)CC2)c(C)o1 | 2.76 |
| Cc1occc1-c1nnc(SCC(=O)NC(C)(C)C)n1C(C)c1ccccc1 (stereo not given) | 0.32 |
| O=C(Nc1cnn(Cc2ccccc2)c1)c1nc2ncccn2n1 | -0.222 |
| CCCC(=O)OCCNc1cc(SCCC(=O)OC)c2nonc2c1[N+](=O)[O-] | -0.658 |
| COc1ccccc1C(=O)NC(=S)Nc1ccc(NC(=O)c2cccs2)cc1 | 0.853 |
| CC(/C=N/NC(=O)c1ccc(Br)cc1)=C\c1ccccc1 | -1.26 |
| COc1ccc(C(OC(=O)c2cccs2)C(=O)NCC2CCCO2)cc1 (stereo not given) | 8.22 (active) |
| O=C(NC(=S)NCC1CCCO1)c1ccc(Cl)cc1Cl (stereo not given) | -0.218 |
| Cn1c2ccccc2c(=O)c2c(=O)n(-c3ccccc3)c(C3CCCCC3)nc21 | -1.31 |
| Cc1ccc(C)c(NC(=S)NNC(=O)c2cc3c(s2)CCC(C)C3)c1 (stereo not given) | 10.3 (active) |
| NS(=O)(=O)c1ccc(CCNC(=O)CNC(=O)C2CCCCC2)cc1 | -0.063 |
| Cc1c(CN(C)CCc2ccccc2)c(=O)n(-c2ccccc2)n1C | -0.04 |
| CN(C)c1nc(-c2ccccc2)nnc1C(F)(F)F | -0.148 |
| CCC(C)c1ccccc1NC(=O)COC(=O)c1ccc2[nH]c3c(c2c1)CCCC3 (stereo not given) | -0.0793 |
| O=C(Nc1nc(-c2ccccc2)cs1)c1cccs1 | -0.61 |
| O=C(Cc1ccccc1)N/N=C/c1ccc(OCC(=O)Nc2ccccc2)cc1 | -0.147 |
| CCCCCCC(=O)N/N=C1\CCCc2ccccc21 | -0.118 |
| COc1ccc2cc(C(=O)Nc3ccccc3)sc(=O)c2c1OC | 4.25 (active) |
| CCCCCn1c(SCC(=O)OC)nc2c1c(=O)[nH]c(=O)n2C | 2.01 |
| CSc1nc(C)cc(OCC(=O)N2CCOCC2)n1 | 0.387 |
| O=C(O)c1ccc(F)c(S(=O)(=O)Nc2ccccc2Cl)c1 | -0.11 |
| CCOC(=O)c1c(CN2CCOCC2)n(-c2ccccc2)c2cc(Br)c(O)c(CN(C)C)c12 | -0.781 |
| O=C(CSCc1ccccc1Br)N/N=C/c1ccc2c(c1)OCO2 | -0.0558 |

| Structure (SMILES) | z-score |
| --- | --- |
| O=C(c1cnn2c(C(F)(F)F)cc(-c3ccco3)nc12)N1CCc2ccccc2C1 | -1.04 |
| O=C1N=C(N2CCOCC2)S/C1=C\c1ccc(-c2ccccc2Cl)o1 | -0.0639 |
| COc1ccc(OCc2nc3ccc(S(=O)(=O)Nc4ccccc4Cl)cc3[nH]2)cc1 | -0.822 |
| Cc1cccnc1NC(=S)NC(=O)c1cccs1 | 0.0645 |
| Oc1ccccc1CNc1ccc(Br)cn1 | 5.86 (active) |
| CN(C)CCn1c(=S)[nH]c2ccccc2c1=O | -0.191 |
| C=C(C)CNC(=S)Nc1sc2c(c1C(=O)OCC)CC(C)(C)OC2 | 0.296 |
| COC(=O)c1cc2ccccc2c(-c2c(O)ccc3ccccc23)c1O | 0.0387 |
| CCn1c(=O)n(CC)c2cc(S(N)(=O)=O)c(C)cc21 | 0.381 |
| CCc1ccc2[nH]c(O)c(N=Nc3nc(-c4ccccc4)cs3)c2c1 | 2.89 |
| CCOC(=O)c1c(-c2ccc(C)o2)csc1NC(=S)NC(=O)c1cccs1 | 3.05 (active) |
| Fc1cccc(C2NN=C(c3ccccc3)S2)c1 (stereo not given) | 6.37 (active) |
| O=[N+]([O-])c1ccc(NC(=S)NCCc2ccc(Cl)cc2)cc1 | 0.129 |
| CCOC(=O)c1c(NC=O)sc2c1CCC2 | -0.85 |
| COc1ccc(-c2noc(-c3ccccc3Cl)n2)cc1OC | -0.738 |
| CC(O)c1n(C)c(Cl)c[n+]1C (stereo not given) | -0.00128 |
| COc1ccc2c(c1)c(=O)oc1cc(OCC(=O)NC3CCCCC3)ccc12 | 0.0339 |
| Cc1ccccc1-c1nc(CN2CCC(C(=O)NCCCN3CC(C)CC(C)C3)CC2)c(C)o1 (stereo not given) | 2.43 |
| Cc1cc(C(=O)CSc2n[nH]c(N)n2)c(C)n1-c1cccc(F)c1 | -1.69 |
| O=c1ccc2cc(S(=O)(=O)Nc3ccc(F)cc3)ccc2o1 | -0.226 |
| CCOC(=O)C1=NN(C(=O)c2ccccc2)C(O)(c2ccc(C)cc2)C1 (stereo not given) | 10.5 (active) |
| CC12CN(C(=O)c3ccccc3)C3(C#N)CC1CCC23C (stereo not given) | 0.729 |
| Cc1ccc(S(=O)(=O)Nc2ccc3nc(C)sc3c2)cc1 | -0.613 |

| Structure (SMILES) | z-score |
| --- | --- |
| O=C(CN1CCOCC1)Nc1ccccc1C(=O)O | -0.257 |
| CC1(C)Cc2ccccc2C(=O)N1 | 0.0959 |
| CC(=O)Nc1nc2ccccc2n1CCN(C)C | -0.911 |
| COc1ccc(OC)c(N(CC(=O)Nc2ccc3c(c2)OCO3)S(=O)(=O)c2ccccc2)c1 | -0.348 |
| C#CCOC(=O)C(NC(=O)c1ccccc1)=C1CCCCC1 | -0.603 |
| COc1cc(SC#N)ccc1N=Cc1c(C)[nH]n(-c2ccc(C)cc2)c1=O | 0.469 |
| O=C(CNC(=S)NC(=O)c1ccc(Cl)cc1)c1ccccc1 | 1.87 |
| CCNC(=S)NN=C1CCC(C(C)(C)C)CC1 (stereo not given) | 0.883 |
| Cc1ccc(Cn2cc(S(=O)(=O)c3ccc(Cl)cc3)c(=O)c3cc(F)ccc32)cc1 | -0.041 |
| CC(C)c1ccc(-c2c(C#N)c(N)nc(SCC(=O)N3CCCCC3)c2C#N)cc1 | -0.019 |
| CCN1CCCC1CNC(=O)C(=O)Nc1ccccc1OC (stereo not given) | 0.00956 |
| O=C(NC(=S)Nn1cnc2c(cnn2-c2ccccc2)c1=O)c1ccccc1 | -0.101 |
| Cc1ccc(C)c(NC(=S)c2ccccn2)c1 | -0.333 |
| O=[N+]([O-])c1cccc(/C=C/c2nc(C=Nc3ccc4ccccc4c3)c(O)o2)c1 | -0.0456 |
| Cc1cc(C)cc(NS(=O)(=O)c2ccc3oc(=O)ccc3c2)c1 | 2.23 |
| NNC(=O)c1cnn(Cc2ccccc2)c1N | 0.0742 |
| CCn1c(=N)n(CCOc2ccc(OC)cc2)c2ccccc21 | -0.158 |
| C=CCNC(=S)Nc1ccc(F)cc1F | -0.172 |
| O=C(NCc1ccc(Cl)cc1)C1C2C=CC3(CN(Cc4cccnc4)C(=O)C13)O2 (stereo not given) | 0.82 |
| CCCCn1nnc(NC(=S)NC(=O)c2ccc(-c3cccc(Cl)c3Cl)o2)n1 | 4.59 (active) |
| CC(=O)c1ccc(NC(=O)COC(=O)CCC(=O)c2cccs2)cc1 | 0.114 |
| CCCCCCCC1CC(CSc2ncn[nH]2)OC1=O (stereo not given) | 5.73 (active) |
| Cc1cccc(C(=O)Nc2nc(C)c(C(=O)Nc3ccc4c(c3)CCC4)s2)c1 | -0.0981 |

| Structure (SMILES) | z-score |
| --- | --- |
| Cc1ccc(OCC(=O)N2N=C(c3cccnc3)CC2(O)C(F)(F)F)cc1C (stereo not given) | -0.105 |
| Cc1cc(C)nc(N2CCCC(C(=O)NCC(c3ccccc3)c3ccccc3)C2)n1 (stereo not given) | 0.0177 |
| COc1ccc(CN(C)CC(=O)Nc2cc(OC)c([N+](=O)[O-])cc2C)c(OC)c1 | -0.503 |
| CN1CCN(C(=O)CN(Cc2ccc(Cl)cc2)S(C)(=O)=O)CC1 | 0.244 |
| S=c1[nH]cc(-c2ccccc2)n1-c1cccc(Cl)c1 | 2.94 |
| Cc1ccc(S(=O)(=O)NCCCCCC(=O)N(C)C)cc1 | 2.19 |
| COCCCNC(=O)C(C#N)c1nc2ccccc2nc1N1CCCC1 (stereo not given) | -0.459 |
| Cc1ccccc1C(=O)NC(=S)Nc1ccccc1C(F)(F)F | 1.41 |
| O=C(c1ccc(F)cc1)C1CCN(C(=S)Nc2ccccc2)CC1 | -0.612 |
| NC(=O)C1(NC(=O)[C@@H]2CC3(CC(c4cccc(NC(=O)[C@@H]5CCC(=O)N5)c4)=NO3)CN2C(=O)Cc2ccc(C(F)(F)F)cc2)CC1 (stereo not given in full) | -0.279 |
| CC(/C=N/NC(=O)c1cc(-c2ccccc2)nc2ccccc12)=C\c1ccco1 | -0.0414 |
| COc1cccc(-c2nc(-c3ccc(NC(=O)Cc4ccccc4OC)cc3)no2)c1 | 0.363 |
| CN(C)CCCNc1oc(-c2cccc(Cl)c2)nc1C#N | -0.825 |
| CCC1CCCCN1C(=O)c1cc2cc(Br)ccc2oc1=O (stereo not given) | 7.8 (active) |
| CCn1cnc2cc(NCc3nc4ccccc4n3Cc3ccccc3)ccc21 | -0.34 |
| CC(C)OC(=O)c1cccnc1SCC(=O)N(C)c1ccccc1 | -0.698 |
| COc1cccc(/C=N/n2c(=S)n(C)c3ccccc32)c1OC | 2.32 |
| Cc1sc2ncnc(SCC(=O)NC3CC3)c2c1C | 0.845 |
| COc1ccccc1CC(=O)Nc1ccc(-c2noc(COc3ccc(Cl)c(C)c3)n2)cc1 | -0.166 |
| Cc1nn(-c2ccccc2)c(C)c1/C=N/NC(=O)c1cc(-c2cccc3ccccc23)n[nH]1 | -0.481 |
| CCCCOc1ccc(C(=O)OC2CC(C)N(C)CC2C)cc1 (stereo not given) | 3.48 (active) |
| Cc1ccc(Cl)c(NC(=S)N(CCCN2CCOCC2)Cc2ccco2)c1 | -0.227 |
| CCN(CC)CCCN1C(=O)c2oc3ccccc3c(=O)c2C1c1cccnc1 (stereo not given) | 0.402 |

| Structure (SMILES) | z-score |
| --- | --- |
| CS(=O)(=O)N(CC(=O)NCc1ccncc1)c1ccc(Cl)c(Cl)c1 | -0.214 |
| N#CCN1C(=S)N=C(Nc2cccc(Cl)c2)C12CCCCC2 | 2.57 |
| O=c1oc2c(CN3CCOCC3)c(O)ccc2c2c1CCC2 | 0.00993 |
| CCCn1c(SCC(=O)Nc2nnc(-c3ccccc3)s2)nnc1-c1ccccn1 | -0.176 |
| O=C(Nc1nccs1)c1ccc2nccnc2c1 | 0.133 |
| COc1ccc(C(=O)NC(=S)N2CCC(C)CC2)cc1 | 14.2 (active) |
| CSc1nnc(Nc2ccccc2C)s1 | -0.0316 |
| CC(C)n1c(=S)[nH]c2ccccc2c1=O | 9.16 (active) |
| Cc1nnc(SCC(=O)N2c3ccccc3C(C)(c3ccccc3)CC2(C)C)s1 (stereo not given) | 0.611 |
| Cc1ccc(C)c(OCC(=O)NCCN(C)C)c1 | 0.356 |
| O=C(NCc1cccs1)c1cc2c(s1)-c1ccccc1OC2 | -0.399 |
| Cc1c(NC(=O)/C(C#N)=C/c2c(Oc3ccccc3)nc3ccccn3c2=O)c(=O)n(-c2ccccc2)n1C | 1.16 |
| CCc1ccccc1NC(=O)CSc1ncn[nH]1 | -0.0941 |
| CN(C)S(=O)(=O)c1cc(NC(=O)COC(=O)c2ccc3c(c2)OCO3)ccc1Cl | 10.1 (active) |
| O=C(c1ccc(Br)o1)N1CCCc2ccccc21 | -0.269 |
| Cc1cc(C)cc(C(=O)NC(=S)Nc2ccc3c(c2)OCCO3)c1 | -0.353 |
| Cc1cccc(-c2nc(=S)c3c(o2)CCCC3)c1 | 0.856 |
| Fc1ccccc1NC(=S)N/N=C/c1ccccc1Br | 13.4 (active) |
| CCCCc1nc(N2CCOCC2)c(C#N)c2c1COC(C)(C)C2 | -0.434 |
| Cc1ccc(C)n1-c1ccc(N2CCOCC2)nc1 | -0.064 |
| Cc1ccc(/C=C/C(=O)c2cc(Br)ccc2OC(=O)c2ccco2)cc1 | -0.117 |
| CCNC(=O)NC(=O)C(C)OC(=O)c1cccnc1SC (stereo not given) | -0.0754 |
| Cc1noc(/C=C/N(C)C)c1S(=O)(=O)N(C)CC(=O)NC1CCCCC1 | 2.18 |
